# Measurements as given in PubChem BioAssay AID1851 (National Center for Advancing Translational Sciences (NCATS), 2009).
# The campaign covered roughly 16,000 compounds. About 5,700 (36%) were called active. Not shown: some 24% with an inconclusive outcome. This is one part of the list. A number with no mark means an inactive call. The call rests on the fitted dose curve; in most records, active means well fitted curve in the direction sought with a large enough effect; inconclusive means small, poorly fitted or top-dose-only effect, or effect the other way; inactive means no such curve, though single readings can be large or run the other way.
# Target: Cytochrome P450 1A2 (Homo sapiens) (UniProt P05177)
# Assay: Cytochrome panel assay with activity outcomes
# Details: recombinant CYP, pro-luciferin dealkylation, luminescence, p450-cyp1a2; series mostly up to 57.1 µM
# On the % scale 0 is the no-effect control and ±100 the full control effect.
# Chain of Cytochrome P450 1A2 (Homo sapiens) (P05177 whole entry, looked up): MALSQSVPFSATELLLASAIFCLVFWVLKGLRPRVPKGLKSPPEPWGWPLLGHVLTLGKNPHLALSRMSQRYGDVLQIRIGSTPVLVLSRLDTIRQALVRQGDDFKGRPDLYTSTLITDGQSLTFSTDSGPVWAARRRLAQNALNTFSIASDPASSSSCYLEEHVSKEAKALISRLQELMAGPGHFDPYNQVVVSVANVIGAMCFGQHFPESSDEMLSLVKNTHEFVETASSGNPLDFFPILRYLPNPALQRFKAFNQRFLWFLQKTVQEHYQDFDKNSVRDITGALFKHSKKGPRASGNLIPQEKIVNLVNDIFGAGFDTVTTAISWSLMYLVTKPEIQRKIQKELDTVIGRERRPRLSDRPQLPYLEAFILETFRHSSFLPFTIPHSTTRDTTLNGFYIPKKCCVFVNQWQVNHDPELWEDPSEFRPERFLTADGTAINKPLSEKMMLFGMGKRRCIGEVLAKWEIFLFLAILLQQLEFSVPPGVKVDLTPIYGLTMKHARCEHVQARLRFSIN
SMILES,"activity, negative = inhibition",AC50
Cc1ccc(S(=O)(=O)N(C)CC(=O)O/N=C(\N)c2ccccn2)cc1,–,inactive
NCCc1ccn[nH]1,–,inactive
O=C(O)c1c(-c2c3ccc(=O)cc-3oc3cc(O)ccc23)cc2ccccc2c1-c1ccccc1,-17.6% [at 2.29 µM],–
CCCCCCCCC(=O)NCc1cc(OC)c(O)cc1I,–,12.6 µM (active)
CCCn1nc2cc(C(=O)NCc3ccc4c(c3)OCO4)ccc2c1OCC,–,inactive
COC(=O)[C@@H]1CC[C@H](C)[C@@H](c2ccc(C)cc2)N1C(=O)c1ccc(/C=N\OCC[C@@H]2C=C[C@H](OC(C)=O)[C@H](COC(C)=O)O2)cc1,-3.4% [at 11.4 µM],–
O=C(Nc1cccc(C(=O)Nc2ccc(S(=O)(=O)O)c3cc(S(=O)(=O)O)cc(S(=O)(=O)O)c23)c1)Nc1cccc(C(=O)Nc2ccc(S(=O)(=O)O)c3cc(S(=O)(=O)O)cc(S(=O)(=O)O)c23)c1,–,inactive
O=C(NCc1ccc(F)cc1)C(c1ccncc1)N(C(=O)c1csnn1)C1CC1 (stereo not given),–,inactive
CC(=O)C=NCC(=O)O,0.0576% [at 11.4 µM],–
O=C1C2C3C=CC(C2C(=O)N1CN1CCOCC1)C1C2C(=O)N(CN4CCOCC4)C(=O)C2C31 (stereo not given),-7.11% [at 11.4 µM],–
COc1ccc(-c2nc(N)c3ncn([C@H]4O[C@@H](CO)[C@@H](O)[C@@H]4O)c3n2)cc1,-13% [at 2.29 µM],–
COc1cccc(Cn2c(=O)c(-c3cc(F)cc(F)c3)nc3cnc(N(C)C)nc32)c1,–,inactive
O=C(NC1CCCC1)C1CC(c2ccc(F)cc2)=NO1 (stereo not given),–,15.8 µM (active)
Nn1c(SCC(=O)N2CCOCC2)nnc1-c1ccccc1Cl,–,inactive
CS(=O)(=O)c1ccccc1-c1nc(-c2cc(C(F)(F)F)cc(C(F)(F)F)c2)no1,–,inactive
O=C(c1cccc(F)c1)N1CCC[C@@]2(CCN(c3ccncc3)C2)C1,–,inactive
CCN(CC)CCN1C(=O)C(=O)/C(=C(/O)c2ccc(OC)cc2)C1c1cccs1 (stereo not given),–,inactive
Cc1cc(C)n(-c2cc(N3CCN(C(=O)c4ccc(C(C)(C)C)cc4)CC3)ccc2[N+](=O)[O-])n1,–,inactive
CC[N+](C)(C)c1cccc(O)c1,–,inactive
CCOC(=O)C1=NOC(CNC(=O)C2=NOC(CNC(=O)c3c(-c4ccccc4Cl)noc3C)C2)C1 (stereo not given),–,inactive
FC(F)(F)c1cc(-c2ccco2)nc(NCc2cccs2)n1,–,0.158 µM (active)
COc1ccc2[nH]c(=O)c(NC(N)=S)nc2c1,–,3.55 µM (active)
COc1ccc(CC(=O)NCCN2CCCC2)cc1,–,inactive
CCn1cc(C(=O)O)c(=O)c2cc(F)c(N3CCNCC3)nc21,–,inactive

SMILES,"activity, negative = inhibition",AC50
CN(C)C(=O)CN(c1ccc2c(c1)OCO2)S(C)(=O)=O,–,inactive
c1ccc(CNc2cc(-c3ccoc3)ncn2)cc1,–,25.1 µM (active)
COc1ccccc1CNC(=O)C1CC(=O)N(C2CCCC2)C1 (stereo not given),–,inactive
CC(=O)Nc1nnc(CCN2CCCCC2)s1,–,inactive
CCOc1c(OC(C)=O)ccc(/C=C/c2ccc3cccc(OC(C)=O)c3n2)c1[N+](=O)[O-],–,4.47 µM (active)
CCCC(=O)N=C1SC2CS(=O)(=O)CC2N1c1ccc(CC)cc1 (stereo not given),–,inactive
CN(C)c1nc(-c2ccccc2C(F)(F)F)nc2ccccc12,–,0.251 µM (active)
O=C(OC[C@@H](O)CO)c1ccccc1Nc1ccnc2cc(Cl)ccc12,–,5.01 µM (active)
O=S(=O)(CC(O)COc1ccccc1Cl)c1ccccc1 (stereo not given),–,22.4 µM (active)
Cc1cc(C)c(S(=O)(=O)N2CCCCC2)c(C)c1N(C)S(=O)(=O)c1ccccc1,–,inactive
Cc1cc(C)nc(Nc2n[nH]c(-c3cccc4ccccc34)n2)n1,–,4.47 µM (active)
Cc1cc(NC(=O)C2=C(O)c3ccccc3S(=O)(=O)N2C)no1,-6.66% [at 25.6 µM],–
COC(=O)c1ccc(C23CC2(C(NP(=O)(c2ccccc2)c2ccccc2)c2ccccc2)C3)cc1 (stereo not given),–,15.8 µM (active)
CCCCCOc1ccc(NC(=O)C(=O)NCCC2=CCCCC2)cc1,–,inactive
CCc1c2c(nc3cccc(C(C)C)c13)-c1cccc(=O)n1C2,–,0.501 µM (active)
CCc1c(C)c(C#N)c2nc3ccccc3n2c1Nc1c(C)n(C)n(-c2ccccc2)c1=O,–,inactive
O=C(Nc1ccccc1N1CCOCC1)c1ccc([N+](=O)[O-])cc1,–,inactive
O=C(Nc1ccccc1N1CCOCC1)c1cnccn1,–,4.47 µM (active)
O=C(Nc1nnc(C2CC2)s1)c1ccc(S(=O)(=O)c2ccccc2)cc1,–,inactive
Cc1cc(Br)ccc1NCc1ccccn1,–,1.12 µM (active)
Nc1c2ccccc2nc2c(O)cccc12,–,6.31 µM (active)
Cc1ccc(-c2noc(CN3CCN(C(c4ccccc4)c4ccccc4)CC3)n2)cc1,–,inactive
COc1ccccc1N1CCN(CCCCNS(=O)(=O)c2cccc3c(N(C)C)cccc23)CC1,–,inactive
CC(C)CC(C(=O)NCC1CCCO1)N(C(=O)Cn1nnc(-c2ccc(F)cc2)n1)c1cccc(C(F)(F)F)c1 (stereo not given),–,inactive

SMILES,"activity, negative = inhibition",AC50
COc1ccc2[nH]c3c(NCCCN4CCCC4=O)ncnc3c2c1,–,11.2 µM (active)
O=C(NCCc1ccccn1)c1cc(C(=O)C2CCCCC2)c[nH]1,–,14.1 µM (active)
CCCCc1c(O)nc(SCCN(C)C)n(-c2ccccc2)c1=O,–,inactive
CN(C)CC[C@H](c1ccc(Br)cc1)c1ccccn1,–,inactive
COc1ccccc1CNc1ncncc1-c1ccc2c(c1)OCO2,–,0.158 µM (active)
CCCCCn1c(CN2CCCCC2C)nc2c1c(=O)n(C)c(=O)n2C (stereo not given),–,inactive
Cc1cccc(C(=O)N2CCN(c3ccc([N+](=O)[O-])c(NCc4ccco4)c3)CC2)c1,–,inactive
CO[C@]1(NC(=O)CSCC#N)C(=O)N2C(C(=O)O)=C(CSc3nnnn3C)CS[C@H]21,–,inactive
Cc1cccc(C)c1OCC(O)CNC(C)(C)C (stereo not given),–,inactive
Oc1[nH]c2ccccc2c1/C=N/c1nccs1,–,0.251 µM (active)
Cn1c(Oc2ccccc2)c(C=O)c2ccccc21,–,7.08 µM (active)
Cc1cc(Br)ccc1NC(=O)CCSc1ccccc1,–,4.47 µM (active)
CO[C@@H]1COC(=O)[C@H](COCc2ccccc2)NC(=O)C/C=C\[C@@H](C)[C@H](OC)COC(=O)[C@@H](C)NC(=O)C/C=C\[C@H]1C,3.31% [at 11.4 µM],–
O=C(NNS(=O)(=O)c1ccc(Cl)cc1)NC1CCCCC1,–,inactive
Clc1cccc(C=NC=Nc2cccc(Cl)c2)c1,–,0.631 µM (active)
COc1cc2cc3c4cc(OC)c(OC)cc4cc[n+]3c(C)c2cc1OC,-21.4% [at 25.6 µM],–
CCOC(=O)[C@H](CCc1ccccc1)N[C@@H](C)C(=O)N1CCC[C@H]1C(=O)O,–,inactive
CCN(CC)CCCNC(=O)CC1Sc2ccccc2NC1=O (stereo not given),–,inactive
COc1ccc(OC)c2[nH]c(=O)c(CCNC(=O)c3ccc(S(=O)(=O)N(C)C)cc3)cc12,–,inactive
Cc1ccccc1C(=O)NC(=S)NCC(=O)c1ccccc1,–,10 µM (active)
CN(C)CC/C=C1\c2ccccc2CSc2ccccc21,–,inactive
Cc1c(NC(=O)C2CCN(S(=O)(=O)c3ccc(Cl)cc3)CC2)c(=O)n(-c2ccccc2)n1C,–,inactive
Cc1ccc(CNC(=O)C2(NC(=O)Nc3ccc(C)cc3)CCCCC2)cc1,–,inactive
O=c1cnc2cnc(N3CCOCC3)nc2n1Cc1cccs1,–,2.51 µM (active)

SMILES,"activity, negative = inhibition",AC50
CCOC(=O)c1sc(NS(=O)(=O)c2ccccc2)nc1C,–,inactive
COc1ccc(/C=N/NC(=O)c2cc(-c3ccc(C)cc3C)nc3ccccc23)cc1COC(C)=O,–,inactive
COC(=O)C1=C(C)C(c2ccc(OC)cc2)NC(=S)N1 (stereo not given),–,inactive
CC(C)c1ccc(N(C(=O)C(F)(F)F)C(C(=O)NC2CCCCC2)c2ccncc2)cc1 (stereo not given),–,inactive
COc1ccc(C=O)cc1COc1ccc(C)cc1[N+](=O)[O-],–,1.12 µM (active)
Cc1cccn2c(=O)c(C=NCc3ccco3)c(Nc3ccc(SC(F)F)cc3)nc12,–,0.562 µM (active)
COC(=O)C1=C(C)NC(C)=C(C(=O)OCCSc2ccccc2)[C@@H]1C,–,0.794 µM (active)
C/C(Cl)=C/CSc1nnc2n(N)c(=O)c3ccccc3n12,–,11.2 µM (active)
COc1ccc(OC)c2[nH]c(=O)c(CCNS(=O)(=O)c3ccc(Cl)cc3)cc12,–,12.6 µM (active)
Cc1ccc(C2C(C=Nc3c(C)n(C)n(-c4ccccc4)c3=O)=C(c3ccccc3)Oc3ccccc32)cc1 (stereo not given),–,inactive
CCN(CC)S(=O)(=O)c1cc(C(=O)OC)ccc1Cl,–,22.4 µM (active)
CCCN(C/C=C\I)[C@@H]1CCc2cccc(O)c2C1,–,2.51 µM (active)
Cn1c(/C=N/NC(=O)c2ccccc2Br)nc2ccccc21,–,2.51 µM (active)
COc1ccc(C(=O)NCc2ccc(-c3nc4ccccc4s3)cc2)cc1,–,3.16 µM (active)
CC(C)[C@@H](OCc1ccccc1)[C@H](C)/C=N\OC[C@@H](O)[C@@H]1O[C@@H]2OC(C)(C)O[C@@H]2[C@H]1O,-0.825% [at 11.4 µM],–
CC(C)(CO)[C@H](O)C(=O)NCCCO,–,inactive
O=C(N/N=C\c1cn(-c2ccccc2)nc1-c1ccccc1)c1ccc(Br)o1,–,3.55 µM (active)
COc1ccc(-c2csc(N3C(=N)SCC3=O)n2)cc1,–,0.631 µM (active)
CN(C)c1ccc(-c2ccc3ncnc(NCc4ccccc4)c3c2)cc1,–,0.501 µM (active)
Cc1cc(-c2cccs2)nc(-n2cccc2)n1,–,3.16 µM (active)
O=c1c(-c2ccc(F)cc2)nc2cnc(N3CCNCC3)nc2n1-c1ccccc1,–,10 µM (active)
Cc1sc(NC(=O)c2ccco2)c(C(c2cccnc2)N2CCCC2)c1C (stereo not given),–,14.1 µM (active)
O=C(O)c1ccc(Sc2nnnn2-c2ccccc2)c([N+](=O)[O-])c1,–,inactive
